Results filed as inconclusive are left out. Activity calls are given as the source filed them. Unless noted, calls come from the whole dose curve; as a rule, active = well fitted curve in the direction sought with a large enough effect; inconclusive = small, poorly fitted or top-dose-only effect, or another doubt; inactive = no such curve, though single readings can be large; an effect the other way counts as inactive or inconclusive.

Experiment [1] is described as follows: qHTS profiling of the MIPE4 collection as inhibitors of Plasmodium falciparum (DD2) proliferation (AID 743345; call rule not given here). Conditions: P. falciparum Dd2 in erythrocytes, SYBR Green DNA, 72 h; at 28.5 µM (top of the series) unless noted. The method in brief:
(§1)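 Erythrocytes infected with P. falciparum (0.3% parasitemia, 2.5% hematocrit) incubated with compounds 72 h at 37 C, 5% CO2. Lysis with saponin/Triton buffer containing SYBR Green I, overnight at room temperature in the dark; DNA fluorescence (485/535 nm) normalised to 0.29 uM artemisinin and DMSO.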
For orientation: Quantitative high-throughput screening tests each substance at several concentrations.

A short description of experiment [2]: qHTS profiling of the MIPE4 collection as inhibitors of Plasmodium falciparum (DD2) proliferation (Rep 2) (AID 743346; call rule not given here). Conditions: P. falciparum Dd2 in erythrocytes, SYBR Green DNA, 72 h; at 28.5 µM (top of the series) unless noted. The method in brief:
as §1

The nature of experiment [3]: qHTS profiling of the MIPE4 collection as inhibitors of Plasmodium falciparum (HB3) proliferation (AID 743347; call rule not given here;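 note: plate controls were DMSO vehicle wells for no effect and artemisinin wells for full effect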). As to conditions: P. falciparum HB3 in erythrocytes, SYBR Green DNA, 72 h; at 28.5 µM (top of the series) unless noted. The method in brief:
as §1

Experiment [4] in a line: High-throughput drug toxicity screening in the BPDCN cell line Cal-1 (AID 1224825; call rule not given here). As to conditions: Cal-1 BPDCN cell viability, qHTS; at 45.8 µM (top of the series) unless noted. In a few lines:
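500 Cal-1 cells/well, RPMI + glutamine + 10% FBS (phenol red-free); cpd added by pin tool; 48 h, 37C, 5% CO2; CTG 15 min RT, lumi read. Normalised: DMSO 100%, bortezomib 9.2 uM 0%.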

The nature of experiment [5]: qHTS assay for measurement of the activity of small molecule inhibitors on Zika virus induced Caspase-3 activity in human iPSC derived neural progenitor cells (hNPCs) (AID 1224857). Note: % of control where 0% means no effect; nearly all actives have a fitted effect of over 65% in size. In a few lines: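 Zika virus (2 FFU/cell) infection of human iPSC-derived NPCs, 6 h, following 1 h compound preincubation. Read-out: Caspase-Glo 3/7 luminescence.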
Experiment [6] is described as follows: qHTS assay for measurement of the activity of small molecule inhibitors on Zika virus induced Caspase-3 activity in human astrocytoma cells (AID 1224859).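 Note: plate controls were ZIKV-infected untreated cells for no effect and uninfected cells for full effect.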 The method in brief: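 Caspase activation in ZIKV-infected SNB-19 cells (2 FFU/cell, 6 h) measured by Caspase-Glo 3/7 luminescence after 30 min RT; compound pre-incubated 1 h; normalised to uninfected and infected controls.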

Experiment [7] can be described thus: qHTS Screen of the MIPE 4.0 Collection Against Ewings Sarcoma (TC71) (AID 1259253). Note: nearly all actives have a fitted effect of over 40% in size. Note: potency is the fitted concentration of half-maximal effect. In a few lines: (§2)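 CellTiter-Glo luminescence after 48 h compound exposure (titration) gave viability; percent activity used DMSO-treated cells as no inhibition and medium-only wells as full inhibition. Cells grown in RPMI/5% FBS, dosed 4 h post-seeding.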
Experiment [8] is described as follows: qHTS Screen of the MIPE 4.0 Collection Against Ewings Sarcoma (EW8) (AID 1259255).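 For viability: 100% = DMSO-treated cells and 0% = medium-only wells without cells.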 Note: nearly all actives have a fitted effect of over 35% in size. Note: potency is the fitted concentration of half-maximal effect. The method in brief:
as §2

Experiment [9] is described as follows: qHTS Screen of the MIPE 4.0 Collection Against Ewings Sarcoma (TC32) (AID 1259256). Note: nearly all actives have a fitted effect of over 45% in size. Note: potency is the fitted concentration of half-maximal effect. The method in brief: as §2
A short description of experiment [10]: Identifying Small Molecule Inhibitors of Pancreatic Cancer Stem Cells (A2780, Spheroid) (AID 1259357).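 Note: compound exposure lasted 48 h before the ATP luminescence read; 100% = DMSO treated cells and 0% = wells without cells.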 Conditions: Potency: A2780 spheroid viability. The method in brief:
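Pre-formed 14-day tumor spheroids or adherent cells dosed and incubated 48 h, 37C, 5% CO2. Viability assessed by CellTiter-Glo.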

The nature of experiment [11]: Identifying Small Molecule Inhibitors of Pancreatic Cancer Stem Cells (SN12C, Adherent) (AID 1259358).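 Note: cell survival measured after 48 h of compound exposure.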 In a few lines: (§3)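 Cytotoxicity read by CellTiter-Glo luminescence after 48 h compound exposure at 37C; percent activity scaled between DMSO-treated cells and cell-free wells. Spheroid formats used cells pre-formed 14 days in stem cell media on hydrogel.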
A short description of experiment [12]: Identifying Small Molecule Inhibitors of Pancreatic Cancer Stem Cells (A278, Adherent) (AID 1259361).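 Note: 100% = DMSO-treated cells and 0% = cell-free media-only wells; nearly all actives have a fitted effect of over 35% in size.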 The method in brief:
as §3

Experiment [13] is described as follows: qHTS Screen of the MIPE 4.0 Collection Against Ewings Sarcoma (RDES) (AID 1259252). Note: nearly all actives have a fitted effect of over 35% in size. Note: potency is the fitted concentration of half-maximal effect. The method in brief:
as §2

Experiment [14] in a line: qHTS assay to identify small molecule inhibitors of chordoma cells - UCH-1 (AID 1259355). Note: % is set by controls: 0 for no effect and ±100 for the full control effect; nearly all actives have a fitted effect of over 55% in size. The method in brief:
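Seed 800 cells per well; incubate overnight at 37 C, 5% CO2. Add test compounds (15 concentrations), then the auranofin–topoisomerase-agent combination. Incubate 48hr, add CellTiter-Glo, wait 30min, read luminescence.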

The nature of experiment [15]: qHTS assay to identify small molecule inhibitors of chordoma cells - UCH-2 (AID 1259356). Note: % is set by controls: 0 for no effect and ±100 for the full control effect.
Experiment [16] can be described thus: P-glycoprotein substrates identified in KB-3-1 adenocarcinoma cell line, qHTS therapeutic library screen (AID 1346986). Note: nearly all actives have a fitted effect of over 60% in size. The method in brief:
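Cells seeded 500/well in DMEM/10% FCS; compounds pinned in dose-response; 72 h incubation; CellTiter-Glo added, 5 min, luminescence. KB-8-5-11 run ±tariquidar to test reversal of P-gp resistance.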

The nature of experiment [17]: Identifying Small Molecule Inhibitors of Pancreatic Cancer Stem Cells (Panc1, Adherent) (AID 1259362). Note: potency is the fitted concentration of half-maximal effect. Conditions: Potency: viability. In a few lines:
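Spheroids grown 14 days in stem cell media on hydrogel-coated nonadherent plates; 2D lines seeded directly. Compounds added after 4 h attachment, 48 h at 37C, 5% CO2; CellTiter-Glo luminescence normalized to DMSO (no inhibition) and no-cell wells (full inhibition).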

For `Cc1cccc(-c2[nH]ncc2-c2ccc3ncccc3n2)n1`, the parasite growth remaining, % of DMSO control (lower = more inhibition) in experiment [1] came to 94.4%. This compound yielded a parasite growth, % of control (lower = inhibition) in experiment [2] of 81.1%. The same compound registered a growth, % of control in [3] of 52.8%. For the same compound, in experiment [4], the viability (% of control) worked out at 106%. Further, the Potency entry in experiment [5], in experiment [6], in experiment [7], in [8], in experiment [9] and in experiment [10] was “inactive” throughout. Also, the Potency entry in experiment [11] was “inactive”. Besides, the IC50 (viability decrease) result in [12] was “inactive”.
Turning to `COc1ccc(C2(C#N)CCC(C(=O)O)CC2)cc1OC1CCCC1` (stereo not drawn), in experiment [3], the growth, % of control was 101%. Moreover, in experiment [4], the viability (% of control) came out at 87.2%. In addition, the Potency entry in experiment [5], in experiment [6], in experiment [13], in experiment [7], in [8] and in experiment [9] was “inactive” throughout. In addition, the Potency entry in experiment [14] and in [15] was “inactive” throughout.
For `COCCCOc1ccnc(CS(=O)c2nc3ccccc3[nH]2)c1C` (stereo not drawn), in [4], the viability (% of control) turned out to be 104%. For the same compound, the Potency result in experiment [5], in experiment [6], in [13], in experiment [8], in experiment [14] and in experiment [15] was “inactive” in each case. In experiment [16], the Potency result was “inactive”. The Potency in experiment [9] is 8.33 µM (active).
Take `O=Nc1c(-c2c(O)[nH]c3cc(Br)ccc23)[nH]c2ccccc12`: in experiment [1], the parasite growth remaining, % of DMSO control (lower = more inhibition) was found to be 6.11%. Besides, in experiment [2], the parasite growth, % of control (lower = inhibition) was 3.69%. The same compound showed a growth, % of control in experiment [3] of 1.37%. Moreover, in experiment [4], the viability (% of control) worked out at 1.62%. Further, the Potency result in experiment [5] and in [6] was “inactive” throughout. Further, the Potency in experiment [13] was 3.32 µM (active); in experiment [7], 7.43 µM (active); in [8], 4.18 µM (active); in experiment [9] it was 4.18 µM (active).
In the case of `Cc1cccc(C)c1OCC(=O)N[C@@H](Cc1ccccc1)[C@@H](O)C[C@H](Cc1ccccc1)NC(=O)[C@H](C(C)C)N1CCCNC1=O`, the parasite growth remaining, % of DMSO control (lower = more inhibition) in experiment [1] is 8.67%. This compound had a parasite growth, % of control (lower = inhibition) in experiment [2] of 16.3%. In [3], this compound came in with a growth, % of control of 3.91%. The viability (% of control) in [4] was found to be 91.4%. Further, the Potency result in [5], in experiment [6], in experiment [14] and in experiment [15] was “inactive” in each case.
The compound `CC(=O)NC[C@H]1CN(c2ccc(N3CCOCC3)c(F)c2)C(=O)O1` registered a parasite growth remaining, % of DMSO control (lower = more inhibition) in experiment [1] of 87.8%. In addition, the parasite growth, % of control (lower = inhibition) in experiment [2] worked out at 51.6%. The growth, % of control in experiment [3] is 94.8%. Also, in experiment [4], the viability (% of control) turned out to be 105%. The Potency entry in experiment [5], in experiment [6], in [13], in experiment [14] and in [15] was “inactive” throughout.
Compound `c1cnc2cc3c(cc2n1)C1CNCC3C1` yielded a parasite growth remaining, % of DMSO control (lower = more inhibition) in experiment [1] of 96.8%. The same compound returned a parasite growth, % of control (lower = inhibition) in [2] of 52.2%. The same compound showed a growth, % of control in [3] of 68.4%. Moreover, in experiment [4], the viability (% of control) worked out at 97.2%. The Potency entry in experiment [5], in [6], in experiment [13], in [7], in experiment [8] and in [9] was “inactive” each time. For the same compound, in experiment [16], the Potency entry was “inactive”.
Consider `Cc1c(OCC(F)(F)F)ccnc1CS(=O)c1nc2ccccc2[nH]1` (stereo not drawn), for which the viability (% of control) in [4] turned out to be 100%. For the same compound, the Potency result in experiment [5], in experiment [6], in [9], in experiment [14] and in [15] was “inactive” throughout.
`Cc1nc(Nc2ncc(C(=O)Nc3c(C)cccc3Cl)s2)cc(N2CCN(CCO)CC2)n1` gave a parasite growth remaining, % of DMSO control (lower = more inhibition) in experiment [1] of 65.3%. Moreover, the parasite growth, % of control (lower = inhibition) in experiment [2] was 17.6%. The compound also came in with a growth, % of control in [3] of 3.03%. Further, the viability (% of control) in experiment [4] is 11.7%. In addition, the Potency result in experiment [5] and in experiment [6] was “inactive” in each case. The Potency in [8] and in experiment [17] was 20.9 µM (active) throughout.

Source of the values: PubChem BioAssay (NCATS).
